Data as given in PubChem BioAssay AID1159580 (chemical genetic matrix, 2015).
Screen size: about 5,500 compounds; about 2,000 (36%) were called active. Roughly 18% stayed inconclusive and do not appear here. Cut-off read from the data, not from the text of the source: active = normalized growth mostly below about 0.91 (no sharp cut-off); inconclusive = no clear call, values can overlap the other calls; inactive = mostly above about 0.92. Some of the results follow.

Experiment: chemical genetic growth profiling, strain panel (AID 1159580);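 note: tested at 20 µM; growth read once vehicle control cultures reached saturation at 30 °C; 1 = growth at the plate median or of vehicle wells; lower values mean less growth of the strain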
Conditions: growth OD

Measured: normalized growth

C=C1C(=O)OC2CC1C(OC(C)=O)C/C(C)=C/CC/C(C)=C/CC[C@]2(C)O (stereo partly specified)
inactive: S. cerevisiae deletion strains, locus YJR043C, strain POL32, active compounds read low 1.04 | S. cerevisiae deletion strains, locus YJR075W, strain HOC1, active compounds read low 0.999 | S. cerevisiae deletion strains, locus YKL009W, strain mrt4, active compounds read low 0.998 | S. cerevisiae deletion strains, locus YKL068W, active compounds read low 1.01 | S. cerevisiae deletion strains, locus YKL085W, strain MDH1 (second series), active compounds read low 0.99 | S. cerevisiae deletion strains, locus YKL085W, strain MDH1, active compounds read low 0.99 | S. cerevisiae deletion strains, locus YKL160W, strain elf1, active compounds read low 0.982 | S. cerevisiae deletion strains, locus YKR001C, strain vps1, active compounds read low 1.02 | S. cerevisiae deletion strains, locus YKR026C, strain gcn3, active compounds read low 0.997 | S. cerevisiae deletion strains, locus YKR091W, strain srl3, active compounds read low 0.981 | S. cerevisiae deletion strains, locus YLL001W, strain dnm1, active compounds read low 0.973 | S. cerevisiae deletion strains, locus YLL026W, active compounds read low 0.987 | S. cerevisiae deletion strains, locus YLL041C, strain sdh2, active compounds read low 0.993 | S. cerevisiae deletion strains, locus YLR027C, strain aat2, active compounds read low 1.01 | S. cerevisiae deletion strains, locus YLR039C, strain RIC1, active compounds read low 0.894 | S. cerevisiae deletion strains, locus YLR058C, strain SHM2, active compounds read low 1.02 | S. cerevisiae deletion strains, locus YLR102C, strain apc9, active compounds read low 1.02 | S. cerevisiae deletion strains, locus YLR221C, strain rsa3, active compounds read low 1.03 | S. cerevisiae deletion strains, locus YLR258W, strain gsy2, active compounds read low 1 | S. cerevisiae deletion strains, locus YLR262C, strain YPT6 (second series), active compounds read low 0.916 | S. cerevisiae deletion strains, locus YLR262C, strain YPT6, active compounds read low 0.858 | S. cerevisiae deletion strains, locus YLR268W, strain sec22, active compounds read low 1 | S. cerevisiae deletion strains, locus YLR320W, strain mms22, active compounds read low 1.03 | S. cerevisiae deletion strains, locus YLR330W, strain CHS5, active compounds read low 1.03 | S. cerevisiae deletion strains, locus YLR342W, strain FKS1 (second series), active compounds read low 0.993 | S. cerevisiae deletion strains, locus YLR342W, strain FKS1, active compounds read low 0.995 | S. cerevisiae deletion strains, locus YLR357W, strain rsc2, active compounds read low 1.02 | S. cerevisiae deletion strains, locus YLR370C, strain arc18, active compounds read low 0.998 | S. cerevisiae deletion strains, locus YLR371W, strain rom2, active compounds read low 1.02 | S. cerevisiae deletion strains, locus YLR384C, strain iki3, active compounds read low 0.997 | S. cerevisiae deletion strains, locus YLR418C, strain cdc73, active compounds read low 1.06 | S. cerevisiae deletion strains, locus YML016C, strain PPZ1, active compounds read low 1.01 | S. cerevisiae deletion strains, locus YML032C, strain rad52, active compounds read low 1.01 | S. cerevisiae deletion strains, locus YML120C, strain ndi1, active compounds read low 0.99 | S. cerevisiae deletion strains, locus YML124C, strain tub3, active compounds read low 1.01 | S. cerevisiae deletion strains, locus YMR058W, strain fet3, active compounds read low 0.99 | S. cerevisiae deletion strains, locus YMR078C, strain ctf18, active compounds read low 1.01 | S. cerevisiae deletion strains, locus YMR125W, strain sto1, active compounds read low 0.973 | S. cerevisiae deletion strains, locus YMR129W, active compounds read low 0.997 | S. cerevisiae deletion strains, locus YMR205C, strain PFK2, active compounds read low 0.985 | S. cerevisiae deletion strains, locus YMR223W, strain ubp8, active compounds read low 1 | S. cerevisiae deletion strains, locus YMR231W, strain pep5, active compounds read low 0.976 | S. cerevisiae deletion strains, locus YMR263W, strain SAP30, active compounds read low 1.01 | S. cerevisiae deletion strains, locus YMR307W, strain GAS1, active compounds read low 0.977 | S. cerevisiae deletion strains, locus YNL067W, strain RPL9B, active compounds read low 1.01 | S. cerevisiae deletion strains, locus YNL071W, strain lat1, active compounds read low 0.996 | S. cerevisiae deletion strains, locus YNL128W, strain TEP1, active compounds read low 1.03 | S. cerevisiae deletion strains, locus YNL153C, strain GIM3, active compounds read low 1.04 | S. cerevisiae deletion strains, locus YNL209W, strain ssb2, active compounds read low 0.991 | S. cerevisiae deletion strains, locus YNL233W, strain BNI4, active compounds read low 1.02 | S. cerevisiae deletion strains, locus YNL248C, strain rpa49, active compounds read low 0.988 | S. cerevisiae deletion strains, locus YNL250W, strain rad50, active compounds read low 1.04 | S. cerevisiae deletion strains, locus YNL271C, strain bni1, active compounds read low 1.02 | S. cerevisiae deletion strains, locus YNL298W, strain CLA4, active compounds read low 1.01 | S. cerevisiae deletion strains, locus YNL307C, strain MCK1, active compounds read low 1.03 | S. cerevisiae deletion strains, locus YNL322C, strain KRE1 (second series), active compounds read low 1.01 | S. cerevisiae deletion strains, locus YNL322C, strain KRE1, active compounds read low 1 | S. cerevisiae deletion strains, locus YNR049C, strain mso1, active compounds read low 0.994 | S. cerevisiae deletion strains, locus YNR052C, strain pop2, active compounds read low 1.01 | S. cerevisiae deletion strains, locus YOL012C, strain htz1 0.807 | S. cerevisiae deletion strains, locus YOL147C, strain pex11, active compounds read low 1.03 | S. cerevisiae deletion strains, locus YOR001W, strain rrp6, active compounds read low 1.01 | S. cerevisiae deletion strains, locus YOR061W, strain CKA2, active compounds read low 1.02 | S. cerevisiae deletion strains, locus YOR069W, strain VPS5, active compounds read low 1.01 | S. cerevisiae deletion strains, locus YOR070C, strain gyp1, active compounds read low 0.995 | S. cerevisiae deletion strains, locus YOR080W, strain dia2, active compounds read low 1.01 | S. cerevisiae deletion strains, locus YOR083W, strain WHI5, active compounds read low 0.985 | S. cerevisiae deletion strains, locus YOR106W, strain vam3, active compounds read low 1 | S. cerevisiae deletion strains, locus YOR136W, strain idh2, active compounds read low 1.02 | S. cerevisiae deletion strains, locus YOR144C, strain elg1, active compounds read low 1.02 | S. cerevisiae deletion strains, locus YOR184W, strain ser1, active compounds read low 1.02 | S. cerevisiae deletion strains, locus YOR265W, strain rbl2, active compounds read low 0.996 | S. cerevisiae deletion strains, locus YOR270C, strain vph1, active compounds read low 0.937 | S. cerevisiae deletion strains, locus YOR290C, strain snf2, active compounds read low 0.961 | S. cerevisiae deletion strains, locus YOR316C, strain cot1, active compounds read low 1.01 | S. cerevisiae deletion strains, locus YPL051W, strain arl3, active compounds read low 1.01 | S. cerevisiae deletion strains, locus YPL078C, strain atp4, active compounds read low 0.96 | S. cerevisiae deletion strains, locus YPL106C, strain sse1, active compounds read low 0.991 | S. cerevisiae deletion strains, locus YPL240C, strain hsp82, active compounds read low 1 | S. cerevisiae deletion strains, locus YPL241C, strain CIN2, active compounds read low 1 | S. cerevisiae deletion strains, locus YPR119W, strain clb2, active compounds read low 1.01 | S. cerevisiae deletion strains, locus YPR141C, strain kar3, active compounds read low 1.01 | S. cerevisiae deletion strains, locus YPR163C, strain tif3, active compounds read low 1 | S. cerevisiae deletion strains, locus YPR167C, strain met16, active compounds read low 1.01 | S. cerevisiae deletion strains, strain wtn01, active compounds read low 1.02 | S. cerevisiae strains, strain wild type, active compounds read low 1.01
